# Values joined by “and” are separate entries in the source; they are usually repeats but may differ in a detail not shown here. Equal values may be shown once. The whole screen tested about 1,100 compounds, of which fewer than 10 were called active.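 Rule for the calls: active = percent response below a set limit in fluorescence channel 1 and below 50% in channel 8; inactive = the rest.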 Not all results are given here.
# Assay: compound fluorescence in dual-transfected Am2.2 cells, confirmation, artefact control for beta2AR agonist internalization project, cell-based, FAP fluorogen, flow cytometry, cherry pick 1 (AID 588765);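 note: low percent response here flags compound autofluorescence meaning a false positive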
# Conditions: fluorescence counterscreen, at 10 µM, stronger effect = lower value; percent response FL8: measured here: FL8 channel fluorescence
Structure (SMILES),percent response FL1,percent response FL8
O=C1C(=O)N(CC2COc3ccccc3O2)c2ccccc21 (configuration not stated),108% (inactive),112%
COc1ccc(-n2nc3c(N4CCC(C(=O)NCc5ccccc5)CC4)nnc(C)c3c2C)cc1,130% (inactive),115%
CCCOc1ccc(C(=O)C(CCC(CNCC)C(=O)c2ccc(OCCC)cc2)CNCC)cc1 (configuration not stated),82.8% (inactive),76.7%
O=C(NCCCn1ccnc1)C1CCCN(S(=O)(=O)c2cc(Cl)ccc2Cl)C1 (configuration not stated),8.86% (inactive),109%
COc1cc(C#Cc2ccc3cc(CCCO)oc(=O)c3c2)cc(OC)c1,92.6% (inactive),102%
CCCCCCCCCCOC(=O)Cn1c(COc2ccc(C)cc2)[n+](C)c2ccccc21,120% (inactive),113%
CC(=O)c1ccc(NC(=O)c2ccc3c(Cl)c4c(nc3c2)CCCC4)cc1,52.7% (inactive),89.7%
CCOC(=O)c1ccc(NC(=O)Cn2nnc(-c3ccc(C)cc3)n2)cc1,12.2% (inactive) and 8.97% (inactive),98.7% and 110%
O=S(=O)(Nc1ccc2[nH]ncc2c1)c1ccccc1Cl,86% (inactive),87.7%
COc1ccc(C(CCNCc2ccccc2F)c2ccc(F)cc2)cc1 (configuration not stated),101% (inactive),110%
Cc1cc(S(=O)(=O)N2CCOCC2)ccc1OCC(=O)Nc1cccc(C(F)(F)F)c1,97.5% (inactive),108%
CC(CCc1ccccc1)NCC(O)c1cccc([N+](=O)[O-])c1 (configuration not stated),120% (inactive),128%
CCOc1ccc(NC(=O)COc2ccc(S(=O)(=O)N3CCCC3)cc2)cc1,109% (inactive),101%
CCCN(CCc1ccccc1)C1CCc2c(O)cccc2C1 (configuration not stated),103% (inactive),98.5%
Oc1ccc(N=Cc2sc3ccccc3c2Cl)cc1,99.5% (inactive),93.9%
O=C(Nc1ccc2c(c1)OCCO2)C(c1ccc(F)cc1)N1CCCCC1 (configuration not stated),114% (inactive),111%
CSc1ccc(CCNC(=O)C2CCN(c3nnc(-n4cccc4)s3)CC2)cc1,45.7% (inactive),94.2%
N#Cc1cccc(NC(=O)COC(=O)c2ccccc2C(=O)c2ccc(Cl)c([N+](=O)[O-])c2)c1,100% (inactive),89%

Structure (SMILES),percent response FL1,percent response FL8
CC(=O)Nc1ccc(CN2CCC(Oc3ccc(C(=O)N4CCCC4)cc3)CC2)cc1,109% (inactive),109%
COc1ccc(S(=O)(=O)N2CCCC(C(=O)Nc3ccc(NC(=O)c4ccccn4)cc3)C2)cc1 (configuration not stated),45.3% (inactive),95.6%
CC(=O)Nc1ccc(Nc2c3ccccc3nc3ccccc23)cc1,68.8% (inactive),126%
C=CCNC(=S)N/N=C/c1ccc(C)s1,100% (inactive),93.3%
CCN1CCC2(CC1)N=C(c1ccc(F)cc1)C(=S)N2C(=O)c1ccc(C)cc1,98.4% (inactive),96.3%
Cc1ccc(Cl)cc1NC(=O)CN1CCN(S(=O)(=O)N2CCOCC2)CC1,99.8% (inactive),93.1%
CSc1ccc(CNC(=O)c2ccc(NC(=O)C3=CSCCO3)cc2)cc1,16.2% (inactive),99.4%
Cc1ccc(Sc2cc(N3CCOCC3)nc(-c3ccccc3)n2)cc1,29.8% (inactive),111%
COc1ccc(OC)c(NC(=O)c2sc3nc(C)cc(C)c3c2N)c1,45.6% (inactive),111%
CC(=O)c1cccc(NC(=O)COc2ccc(S(=O)(=O)N3CCOCC3)cc2)c1,112% (inactive),104%
CCOc1ccccc1N1C(=O)CC(Sc2nccc(C)n2)C1=O (configuration not stated),100% (inactive),97.2%
O=C(C1CCN(c2nnc(-n3cccc3)s2)CC1)N1CCc2ccccc2C1,128% (inactive),104%
COc1ccc2c(c1OC)C(=O)OC2Nc1nc(-c2ccccc2)cs1 (configuration not stated),104% (inactive),92.1%
OC(CNCc1ccc(Cl)c(Cl)c1)c1ccccc1 (configuration not stated),106% (inactive),113%
COc1ccc(OC)c(S(=O)(=O)N(C)CC(=O)N2CCN(c3ccccc3)CC2)c1,95.4% (inactive) and 98.5% (inactive),99.7% and 105%
CCOc1ccccc1NC(=O)COc1ccc(S(=O)(=O)N2CCCC2)cc1,110% (inactive),107%
COc1ccc(-c2ccnc(SCC(=O)N3CCOCC3)n2)cc1,103% (inactive),100%
Cc1ccc(OCC(=O)Nc2ccc(-c3nc4ncccc4o3)cc2)cc1,13.3% (inactive) and 14.1% (inactive),113% and 112%
